Data reported in PubChem BioAssay AID463173 (ICCB-Longwood Screening Facility, Harvard Medical School, 2010).
Out of some 52,000 compounds screened, about 4,300 (8.3%) were called active. This is one part of a sample in which actives are shown more often than they occur. A number with no mark means an inactive call. Rule as the data show it: active = survival mostly below about 52% (no sharp cut-off); inactive = mostly above about 56%.

System: DeltatarO mutant
Test: growth inhibition of S. aureus wild type versus tarO mutant, primary screen, teichoic acid synthesis inhibitors, RN4220, OD600 (AID 463173)
Details: OD600, 18 h, stronger effect = lower value, screened at 18.75 µg/mL (by protocol)

Row | SMILES | survival
1 | CCN1C(=O)C2(C(C#N)=C(N)SC(N)=C2C#N)c2ccccc21 | 2% (active)
2 | CCN(C(=O)c1cc2c(Cl)nc3ccc(C)cc3c2s1)c1cc(OC)ccc1OC | 61%
3 | CCOc1cccc(C2c3c(-c4cc(C)ccc4O)n[nH]c3C(=O)N2Cc2ccco2)c1 (configuration not stated) | 8% (active)
4 | CCS(=O)(=O)N1CCc2cc(C(=O)Nc3cccc(Cl)c3C)ccc21 | 86%
5 | COc1cccc(-c2ccc3c(N)c(C(=O)Nc4ccc(C)c(F)c4)sc3n2)c1 | 95%
6 | CC(C)(C)OC(=O)N1CCC(c2nnc(SCc3ccccc3F)o2)CC1 | 57%
7 | O=C(Cn1cnc2ccccc2c1=O)NCCC(=O)Nc1ccc(F)cc1 | 85%
8 | CCOC(=O)c1c(NC(=O)c2ccc(OCC)c(Br)c2)sc2c1CCCC2 | 74%
9 | Cc1cc(C)nc(SCC(=O)Nc2ccc(N3CCOCC3)cc2)n1 | 82%
10 | Cc1cccc(-c2noc(-c3cc(C(C)C)[nH]n3)n2)c1 | 97%
11 | O=C1/C(=C\c2cccnc2)SC(=S)N1C1CCS(=O)(=O)C1 (configuration not stated) | 93%
12 | Cc1ccccc1OCCn1cc(C(=O)C2CCCCC2)c2ccccc21 | 144%
13 | Cc1ccc2c(c1)N(C(=O)N1CCC(C(=O)NC3CCCCCC3)CC1)CC(C)O2 (configuration not stated) | 72%
14 | CCCOc1ccc(Nc2nc(SC)ncc2C(=O)OCC)cc1 | 65%
15 | CCN(C(=O)c1cc2c(s1)-c1c(C)cccc1OC2)c1ccccc1F | 97%
16 | Cc1cccc(N2CCN(C(=O)c3cnc4c(C)cccn4c3=O)CC2C)c1 (configuration not stated) | 32% (active)
17 | COc1ccc(/C=C/c2nc(C#N)c(N3CCCCC3)o2)cc1OC | 76%
18 | Cc1ccc(C)c(NC(=O)c2nc(S(=O)(=O)Cc3ccc(F)cc3)ncc2Cl)c1 | 99%
19 | CCC(C(=O)Nc1cccc(Cl)c1C)n1nc(-c2ccc(C)cc2)ccc1=O (configuration not stated) | 41% (active)
20 | COC(=O)CSc1nc2sc3c(c2c(=O)n1-c1ccc(C)cc1)CC(C(C)C)OC3 (configuration not stated) | 61%
21 | CC(=O)Nc1ccc(NC(=O)c2c(C)nn(-c3ccccc3)c2-n2cccc2)cc1 | 84%
22 | O=C(Cn1c(=O)n(-c2ccc(Cl)cc2)c(=O)c2c3c(sc21)CCCCC3)Nc1cccc(Cl)c1 | 84%
23 | Cc1cc(F)ccc1NC1(c2ccccc2)C(=O)c2ccccc2C1=O | 79%

Row | SMILES | survival
24 | FC(F)(F)Oc1ccc2c(c1)NC(c1ccncc1)=NC(c1cccs1)=N2 | 91%
25 | Cc1ccc(N2CCN(C(=O)c3c(C)oc4ncnc(N5CCCCC5)c34)CC2)c(C)c1 | 77%
26 | COc1ccc(OC)c(NC(=O)c2cn(CC(C)C)c(=O)c3cc(OC)c(OC)cc23)c1 | 50% (active)
27 | CCCOc1ccc(C2c3c(oc4ccccc4c3=O)C(=O)N2c2nnc(C(C)C)s2)cc1 (configuration not stated) | 58% (active)
28 | Cc1cc(NC(c2nnc(-c3ccccc3)o2)c2ccccc2F)ccc1Br (configuration not stated) | 40%
29 | O=C(CNC(=O)c1ccc(Cl)cc1)OCc1cc(=O)n2nc(C3CC3)sc2n1 | 67%
30 | O=C(c1ccccc1)N(Cc1nc2ccccc2c(=O)[nH]1)C1CCCC1 | 70%
31 | CN1CCN(C(CNC(=O)C(=O)Nc2ccccc2)c2ccc3c(c2)OCO3)CC1 (configuration not stated) | 67%
32 | COc1ccc(NC(=O)CCSc2nc(-c3ccc(OC)cc3)cc(C(F)(F)F)n2)cc1 | 70%
33 | CCOC(=O)c1c(-c2ccc(C)cc2)csc1NC(=O)c1cc(-c2ccc(OC)cc2)on1 | 49%
34 | O=C(C1CC1)N1c2ccccc2Sc2ccccc21 | 73%
35 | COc1ccc(CNC(=O)c2cnc(N(C)C)nc2)cc1 | 73%
36 | COC(=O)c1c(NC(=O)c2ccccc2C(=O)O)sc2c1CCCC2 | 92%
37 | CSc1ncc(C(=O)N2CCN(c3cccc(C(F)(F)F)c3)CC2)c(C)n1 | 69%
38 | CCOc1ccc(C2C(C(N)=O)=C(C)Nc3nc(-c4cccc(Cl)c4)nn32)cc1OC (configuration not stated) | 74%
39 | COc1cccc(/C=C/c2nc(C#N)c(NCCc3ccccc3)o2)c1 | 90%
40 | CCc1ccc(CNC(=O)c2ccc3nc(C(C)C)oc3c2)cc1 | 82%
41 | CCOc1ccc(NS(=O)(=O)c2ccc3[nH]cc(C(=O)N(C)Cc4ccccc4)c(=O)c3c2)cc1 | 6% (active)
42 | CCc1nnc(NC(=O)c2nc(S(=O)(=O)Cc3ccc(C)cc3)ncc2Cl)s1 | 42% (active)
43 | COc1ccccc1NC(=O)Cn1c(=O)n(CCc2ccccc2)c(=O)c2sc3ccccc3c21 | 74%
44 | CCOc1cc(CNCCSc2nnnn2C)cc(Cl)c1OCc1ccc(Cl)cc1 | 2% (active)
45 | Cn1c(=O)c2c(-c3ccccc3Br)n(CCc3ccccc3)cc2n(C)c1=O | 45% (active)
46 | Cc1cccc(OCC(=O)N(Cc2ccc(N(C)C)cc2)Cc2ccco2)c1C | 42% (active)

Row | SMILES | survival
47 | CN(C)c1ccc(C(=O)Nc2cccc(-c3nc4cccnc4s3)c2)cc1 | 49%
48 | CCOc1ccc2nc(N3CCCC(C(=O)NCCc4ccc(C)cc4)C3)sc2c1 (configuration not stated) | 64%
49 | Cc1ccc(NC(=O)c2oc3ccc(S(=O)(=O)N4CCOCC4)cc3c2C)c(C)c1 | 125%
50 | COc1ccc(CNC(=O)CSc2ncc(S(=O)(=O)c3ccc(C)c(Cl)c3)c(=O)[nH]2)cc1 | 80%
51 | O=C(CCS(=O)(=O)c1cc2c(cc1Cl)NC(=O)CO2)NCc1ccccc1 | 106%
52 | Cc1ccc(C(=O)Nc2c(C)nc3ccccn3c2=O)cc1 | 74%
53 | COc1ccc(NC(=O)c2oc3ccc(S(=O)(=O)N4CCCCC4)cc3c2C)cc1 | 87%
54 | COc1ccc(CCNc2nc3c(c(=O)n(C)c(=O)n3C)n2Cc2ccccc2Cl)cc1OC | 75%
55 | CCCCNc1nc2c(c(=O)n(Cc3ccccc3)c(=O)n2C)n1C | 66%
56 | O=C1OC(Nc2ccccn2)c2ccccc21 (configuration not stated) | 42%
57 | CCN1CCN(CCCNC(=O)c2ccc3nc(Cc4ccccc4)oc3c2)CC1 | 105%
58 | Cc1cc(OCC(O)CN2CCN(c3cccc(Cl)c3)CC2)ccc1Cl (configuration not stated) | -1% (active)
59 | CCc1ccccc1NC(=O)C1CCCN(S(=O)(=O)c2ccc3[nH]c(=O)ccc3c2)C1 (configuration not stated) | 88%
60 | COc1cccc(CSc2nc3n(n2)C(c2ccccc2C)C(C(=O)Nc2ccccc2OC)=C(C)N3)c1 (configuration not stated) | 69%
61 | COc1ccc2oc(=O)c(-c3nnc(-c4ccccc4)o3)cc2c1 | 69%
62 | COc1cccc(CN2C(=O)N(c3ccc(C)cc3)C(=O)C2CC(=O)Nc2cc(OC)cc(OC)c2)c1 (configuration not stated) | 144%
63 | O=c1c2oc3ccccc3c2n(Cc2ccc(Cl)cc2)c(=O)n1Cc1ccccc1 | 108%
64 | CCOc1cccc(OCCCn2c(-c3ccc(Br)cc3)nc3ccccc3c2=O)c1 | 64%
65 | COc1ccc(-c2nc3n(n2)C(c2cccc(C)c2)C(C(N)=O)=C(C)N3)cc1OC (configuration not stated) | 93%
66 | Cc1cc(NC(=O)c2cc(-c3cccc(Cl)c3)on2)nn1Cc1ccc(Cl)cc1 | 43% (active)
67 | Cc1ccc2[nH]c(=O)c(CN(CC3COCCO3)C(=O)Nc3ccccc3F)cc2c1 (configuration not stated) | 96%
68 | CCCCCCNc1nc(Oc2ccccc2)nc(Oc2ccccc2)n1 | 62%
69 | CC1Cc2ccccc2N1C(=O)CSc1nnc(-c2cccc(Cl)c2)o1 (configuration not stated) | 34% (active)

Row | SMILES | survival
70 | O=C(CCCn1c(=O)c2cccn2c2ccccc21)Nc1cccc(Cl)c1 | 41% (active)
71 | CCC(=O)N1c2ccccc2CC1C(=O)NCCc1ccccc1 (configuration not stated) | 69%
72 | O=C(NCCO)c1ccc(-c2nnc(Nc3ccc(OC(F)(F)Cl)cc3)c3ccccc23)cc1 | 72%
73 | CCc1cccc(NC(=O)C(Cc2ccccc2)NS(=O)(=O)c2cccs2)c1 (configuration not stated) | 44% (active)
74 | Cc1cc(C)c(S(=O)(=O)Nc2ccc3oc4c(c3c2)CCCC4)cc1C | 55%
75 | CCc1ccc(C(c2ccccc2)c2c[nH]c3ccc(C)cc23)s1 (configuration not stated) | 69%
76 | COc1ccc(CNC(=O)CCC(=O)N2CC3CCCN3c3ccccc32)cc1 (configuration not stated) | 71%
77 | CCN(c1ccccc1)c1nnc(NC(=O)Nc2ccc(C)cc2)s1 | 89%
78 | O=C(c1ccccc1Cl)N1CCC(c2nc3ccccc3s2)CC1 | 57%
79 | Cc1cccc(NC(=O)c2c(NC(=O)c3ccco3)sc3c2CCC(C)C3)c1 (configuration not stated) | 53%
80 | Cc1ccc2cc(CN(Cc3cccnc3)C(=O)c3cccnc3)c(=O)[nH]c2c1 | 106%
81 | O=c1[nH]c2ccc(NCc3ccccc3F)cc2[nH]1 | 94%
82 | COc1ccc(-n2c(SCC(=O)N3CCc4ccccc43)nc3c([nH]c4ccccc43)c2=O)cc1 | 92%
83 | CCOc1ccc(NC(=O)CSC2=Nc3ccccc3C3=NC(CCC(=O)NCc4cccs4)C(=O)N23)cc1 (configuration not stated) | 70%
84 | COc1ccc(-c2cc(C(=O)Oc3cccc(C)c3)c3ccccc3n2)cc1 | -2% (active)
85 | CCCCCSc1nc2sc3c(c2c(=O)n1-c1ccc(OC)cc1)CCN(C(C)=O)C3 | -18% (active)
86 | Cc1ccccc1Cn1c(=O)n(CCc2ccccc2)c(=O)c2ccccc21 | 64%
87 | Cc1c(C(=O)OCCOc2ccccc2)[nH]c2c1C(=O)CC(c1ccccc1Cl)C2 (configuration not stated) | 80%
88 | Cc1cc(C)c(NC(=O)CN2c3ccccc3S(=O)(=O)c3ccccc32)c(C)c1 | 106%
89 | CCc1ccc(CNC(=O)c2c(C)oc3ncnc(N4CCOCC4)c23)cc1 | 128%
90 | Cc1cc(Nc2cc(Cl)ccc2C)n2nc(Cc3ccccc3)nc2n1 | 50%
91 | COc1ccccc1NC(=O)C1=C(C)Nc2nc(SCc3cc(C)ccc3C)nn2C1c1ccccc1 (configuration not stated) | 116%
92 | Cc1oc(-c2ccccc2Cl)nc1CS(=O)(=O)CC(=O)NC(C)c1ccccc1 (configuration not stated) | 63%
